# PubChem BioAssay (EPA / NIEHS)
# Some compounds were tested as several samples or in several runs, with calls that do not always agree. Active and inactive are the calls of the source. Rule for the calls: active = hit-call score of the fitted dose curve at least 0.9, where 1 is the maximum; inactive = score below 0.9.
# Molecular target: Hypoxia-inducible factor 1-alpha (Homo sapiens) (UniProt Q16665)
# Test: ATG_HIF1a_CIS: Attagene CIS-FACTORIAL HepG2 Assay for human Hypoxia Inducible Factor 1 (HIF1A) (AID 2282951)
# Conditions: HepG2 Attagene cis-factorial HIF1a reporter transcription; actives raise or lower the signal
# Method: ATG_CIS is a cell-based, multiplexed-readout assay that uses HepG2, a human liver cell line, with measurements taken at 24 hours after chemical dosing in a 24-well plate.ATG_HIF1a_CIS is one of 52 assay component(s) measured or calculated from the ATG_CIS assay. It is designed to make measurements of mRNA induction, a form of inducible reporter, as detected with fluorescence intensity signals by Reverse transcription polymerase chain reaction (RT-PCR) and Capillary electrophoresis technology.Data from the assay component ATG_HIF1a_CIS was analyzed into 1 assay endpoint. This assay endpoint, ATG_HIF1a_CIS, was analyzed with bidirectional fitting relative to DMSO as the negative control and baseline of activity. Using a type of inducible reporter, measures of mRNA for gain or loss-of-signal activity can be used to understand the reporter gene at the transcription factor-level as they relate to the gene HIF1A. Furthermore, this assay endpoint can be referred to as a primary readout, because this assay has produced multiple assay endpoints where this one serves a reporter gene function. To generalize the intended target to other relatable targets, this assay endpoint is annotated to the dna binding intended target family, where the subfamily is basic helix-loop-helix protein.
# Human liver HepG2 cells are transiently transfected with multiple reporter transcription units (MRTUs) in 6-well plates using FuGene 6 reagent (Roche; 3 ml FuGene/1 mg DNA). The MRTU constructs are regulated by a cis-regulating element (promoter). […] A major difference between the CIS and TRANS system is that in CIS activities of endogenous TFs are measured, whereas the TRANS assay evaluates changes in activities of exogenous, chimeric NR-Gal4 proteins. […] At the end of 24 hour incubation, total RNA was isolated using TriZol reagent (Invitrogen). The isolated RNA is then reverse-transcribed using oligo(dT) primer and Mo-MLV reverse transcriptase (Invitrogen) with DNAse I (Ambion) treatment for 30 min. The one-tenth of the produced cDNA was amplified by PCR using Taq DNA polymerase (Invitrogen) and two reporter sequence-specific primers. The PCR products were fluorescently labeled by primer extension with 6-arboxyfluorescein (6-FAM) 5'-labeled reporter sequence-specific primer (2 min at 95 C, 20 s at 68 C and 10 min at 72 C) and these products were digested with 5U of HpaI (New England Biolabs) for 2h at 37 C. The fragments were purified using Qiaquick PCR columns (Qiagen), analyzed on an ABI 3130xL genetic analyzer (Applied Biosystems) with peak positions identified by using a set of X-rhodamine (ROX)-labeled MapMarker1000 molecular weight standards (BioVentures). The raw capillary electrophoresis data was processed using Attagraph software (Attagene).
# Chain of Hypoxia-inducible factor 1-alpha (Homo sapiens) (Q16665 whole entry, looked up): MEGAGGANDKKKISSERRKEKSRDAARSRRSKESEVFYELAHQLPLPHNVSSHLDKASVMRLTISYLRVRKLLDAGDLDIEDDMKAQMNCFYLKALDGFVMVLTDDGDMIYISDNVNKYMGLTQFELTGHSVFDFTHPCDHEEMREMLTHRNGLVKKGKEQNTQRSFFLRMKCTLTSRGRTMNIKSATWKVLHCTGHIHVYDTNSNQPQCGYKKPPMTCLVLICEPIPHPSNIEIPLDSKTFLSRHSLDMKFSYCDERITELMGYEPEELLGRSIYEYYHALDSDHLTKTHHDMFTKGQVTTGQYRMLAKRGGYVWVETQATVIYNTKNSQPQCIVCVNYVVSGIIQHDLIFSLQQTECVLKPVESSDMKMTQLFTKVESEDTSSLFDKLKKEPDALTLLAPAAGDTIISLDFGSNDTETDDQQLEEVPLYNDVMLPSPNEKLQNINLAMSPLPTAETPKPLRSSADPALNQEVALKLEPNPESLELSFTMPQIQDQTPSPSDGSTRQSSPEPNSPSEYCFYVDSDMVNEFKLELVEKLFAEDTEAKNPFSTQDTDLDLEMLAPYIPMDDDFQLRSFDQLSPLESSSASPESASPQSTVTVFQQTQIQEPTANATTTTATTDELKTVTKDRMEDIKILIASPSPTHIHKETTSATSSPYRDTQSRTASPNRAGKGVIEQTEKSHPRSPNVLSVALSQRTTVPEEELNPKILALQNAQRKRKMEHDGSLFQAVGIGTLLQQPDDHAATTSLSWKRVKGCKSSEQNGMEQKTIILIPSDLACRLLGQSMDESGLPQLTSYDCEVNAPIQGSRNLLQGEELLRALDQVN
Structure (SMILES),outcome,AC50
CCOCN(C(=O)CCl)c1c(C)cccc1CC,inactive,
CNC(=O)Oc1cccc(N=CN(C)C)c1,inactive,
CN1CSC(=S)N(C)C1,inactive,
O=S(=O)(O)C(F)(F)C(F)(F)C(F)(F)C(F)(F)C(F)(F)C(F)(F)C(F)(F)C(F)(F)F,inactive,84 µM (active)
CCC(C)(NC(=O)c1cc(Cl)c(C)c(Cl)c1)C(=O)CCl (stereo not given),inactive,
C#CCN1C(=O)COc2cc(F)c(N3C(=O)C4=C(CCCC4)C3=O)cc21,inactive,
CC(C)OC(=O)Nc1cccc(Cl)c1,inactive,
CC(C)(C)C(O)/C(=C\c1ccc(Cl)cc1Cl)n1cncn1 (stereo not given),inactive,
ClC1C(Cl)C(Cl)C(Cl)C(Cl)C1Cl (stereo not given),inactive,
Cc1cc(C)nc(NC(=O)NS(=O)(=O)c2ccccc2C(=O)OC2COC2)n1,inactive,
Oc1cc(Cl)ccc1Oc1ccc(Cl)cc1Cl,inactive,
CCOc1nc(NC)nc(NC(=O)NS(=O)(=O)c2ccccc2C(=O)OC)n1,inactive,
CNC(=O)/C=C(\C)OP(=O)(OC)OC,inactive,
CC1(c2ccc(Oc3ccccc3)cc2)OC(=O)N(Nc2ccccc2)C1=O (stereo not given),inactive,
O=C1c2ccccc2C(=O)N1SC(Cl)(Cl)Cl,inactive,
O=[N+]([O-])/N=C1\NCCN1Cc1ccc(Cl)nc1,inactive,
OCCOc1ccccc1,inactive,
COP(=S)(OC)Oc1ccc(SC)c(C)c1,inactive,
CC(C)(C)C(O)C(Oc1ccc(Cl)cc1)n1cncn1 (stereo not given),inactive,
COC(=O)c1ccccc1S(=O)(=O)NC(=O)Nc1nc(C)nc(OC)n1,inactive,

Structure (SMILES),outcome,AC50
COc1nn(CSP(=S)(OC)OC)c(=O)s1,inactive,
COP(=S)(OC)Oc1ccc([N+](=O)[O-])cc1,inactive,
Clc1ccccc1-c1nnc(-c2ccccc2Cl)nn1,inactive,
CC1(C)C(C=C(Cl)Cl)C1C(=O)OC(C#N)c1ccc(F)c(Oc2ccccc2)c1 (stereo not given),inactive,
O=S1OCC2C(CO1)C1(Cl)C(Cl)=C(Cl)C2(Cl)C1(Cl)Cl (stereo not given),inactive,
CC(C)N(C(=O)COc1nnc(C(F)(F)F)s1)c1ccc(F)cc1,inactive,
CCCN(CCC)c1c([N+](=O)[O-])cc(C(F)(F)F)cc1[N+](=O)[O-],inactive,
CCC(C)(C)C(=O)OC1=C(c2ccc(Cl)cc2Cl)C(=O)OC12CCCCC2,inactive,
COC(=O)c1ccccc1CS(=O)(=O)NC(=O)Nc1nc(OC)cc(OC)n1,inactive,
Oc1ccc(Cl)cc1Cc1ccccc1,inactive,
CCCN(CCOc1c(Cl)cc(Cl)cc1Cl)C(=O)n1ccnc1,inactive,
Cc1[nH]c(=O)n(C(C)(C)C)c(=O)c1Cl,inactive,
CCC(C)Nc1c([N+](=O)[O-])cc(C(C)(C)C)cc1[N+](=O)[O-] (stereo not given),inactive,
N#Cc1c(Cl)c(Cl)c(Cl)c(C#N)c1Cl,inactive,
CNC(=O)Oc1ccccc1OC(C)C,inactive,
CCS(=O)(=O)c1cccnc1S(=O)(=O)NC(=O)Nc1nc(OC)cc(OC)n1,inactive,
O=C(O)CCCOc1ccc(Cl)cc1Cl,inactive,
COP(=O)(OC)OC=C(Cl)Cl,inactive,
O=[N+]([O-])c1c(Cl)c(Cl)c(Cl)c(Cl)c1Cl,,37.6 µM (active)
